In PubChem BioAssay (Tox21):
Results filed as inconclusive are left out. The source made the active and inactive calls. Unless noted, calls follow the shape of the dose curve; as a rule, active = well fitted curve in the direction sought with a large enough effect in the repeat runs; inconclusive = weak or mixed curves; inactive = no such curve, though single readings can be large; an effect the other way counts as inactive or inconclusive.

Tests used:
[1] = qHTS assay to identify small molecule agonists of the hypoxia (HIF-1) signaling pathway - cell viability counter screen (AID 1224844; calls by dose curve; also: nearly all actives have a fitted effect of over 50% in size)
Method in brief: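 Same wells as the HIF-1 reporter screen; ME-180 cells carrying HRE-bla, 17 hr treatment at 37C; CellTiter-Glo luminescence read after 30 min at room temperature.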

[2] = qHTS assay to identify small molecule agonists of H2AX (AID 1224845; active = well fitted activation curve with a large enough effect in the signal ratio in the repeat runs, not every such curve was filed as active; the % refers to the signal ratio)
Method in brief: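 Wild-type CHO-K1 cells plated overnight, then exposed 3 hr at 37C to compounds at 15 concentrations (0.76% DMSO). Lysed, then HTRF anti-pH2AX(S139)-cryptate/anti-H2AX-d2 detection after 24 hr at room temperature; emissions 665 and 620 nm.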

[3] = qHTS assay to identify small molecule antagonists of the estrogen related receptor (ERR) signaling pathway from Tox21 library (AID 1224848); also: nearly all actives have a fitted effect of over 50% in size
Method in brief: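 First, 2,000 ERR cells per well were plated and held 6 h at 37 C/5% CO2. Next, compounds in DMSO were pinned in and left 18 h at 37 C. Finally, ONE-Glo was added and luminescence read after 30 min at room temperature.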

[4] = qHTS assay to identify small molecule agonists of the estrogen related receptor (ERR) signaling pathway from Tox21 library (AID 1224849; calls by dose curve; also: nearly all actives have a fitted effect of over 15% in size); conditions: ERR reporter cell line, ONE-Glo luciferase, 18 h; at 92.4 µM (top of the series) unless noted
Method in brief: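 Reporter cells (ERR, NTP source) treated with Tox21 10K compounds 18 h, 37 C. Readout: ONE-Glo luminescence, 30 min RT.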

[5] = qHTS RealTime-Glo MT Cell Viability Assay in HepG2 cells - 24 hour (AID 1224867); also: nearly all actives have a fitted effect of over 50% in size
Method in brief: (§1)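 Cell number in HepG2 cultures estimated from NanoLuc luminescence generated by metabolic reduction of a prosubstrate by living cells. The homogeneous, nonlytic format allowed repeated reads at 0, 8, 16, 24, 32 and 40 h of compound exposure.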

[6] = qHTS RealTime-Glo MT Cell Viability Assay in HEK293 cells - 32 hour (AID 1224868); also: top concentration of the series differs between compounds; nearly all actives have a fitted effect of over 50% in size
Method in brief: (§2)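 Homogeneous bioluminescent viability format in HEK293 cells (600 cells/well). Following 5 h at 37 C/5% CO2, 23 nL compound was pintooled; the signal was measured repeatedly during 40 h incubation.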

[7] = A CellTox Green Cytotoxicity Assay to monitor cytotoxicity in HEK293 cells - 0 hour (AID 1224869); also: nearly all actives have a fitted effect of over 50% in size
Method in brief: (§3)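 Homogeneous no-lysis format: HEK293 cell suspension mixed with CellTox Green reagent, seeded, incubated 5 h at 37 C/5% CO2, then dosed by pintool with compound in DMSO.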

[8] = qHTS RealTime-Glo MT Cell Viability Assay in HepG2 cells - 40 hour (AID 1224870); also: nearly all actives have a fitted effect of over 50% in size
Method in brief: (§4)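 HepG2 cells mixed with RealTime-Glo MT reagents (NanoLuc plus cell-permeant prosubstrate) were seeded at 600 cells/well, incubated 5 h at 37 C/5% CO2, then pinned with compounds in DMSO; nonlytic luminescence tracked viability during 40 h treatment.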

[9] = A CellTox Green Cytotoxicity Assay to monitor cytotoxicity in HEK293 cells - 40 hour (AID 1224871); also: nearly all actives have a fitted effect of over 45% in size
Method in brief: as §3

[10] = qHTS RealTime-Glo MT Cell Viability Assay in HEK293 cells - 16 hour (AID 1224872)
Method in brief: as §2

[11] = qHTS RealTime-Glo MT Cell Viability Assay in HepG2 cells - 8 hour (AID 1224873); also: nearly all actives have a fitted effect of over 55% in size
Method in brief: as §4

[12] = qHTS RealTime-Glo MT Cell Viability Assay in HEK293 cells - 40 hour (AID 1224874); conditions: RealTime-Glo luminescence; max response: active compounds read low; also: nearly all actives have a fitted effect of over 50% in size
Method in brief: (§5)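 Measured as luminescence from the same continuously cultured HEK293 wells at successive time points (0, 8, 16, 24, 32, 40 h) after compound addition. Reagent present from seeding; dosing at 5 h; incubation 37 C.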

[13] = A CellTox Green Cytotoxicity Assay to monitor cytotoxicity in HEK293 cells - 24 hour (AID 1224875); also: nearly all actives have a fitted effect of over 45% in size
Method in brief: as §3

[14] = A CellTox Green Cytotoxicity Assay to monitor cytotoxicity in HepG2 cells - 16 hour (AID 1224876); also: nearly all actives have a fitted effect of over 45% in size
Method in brief: (§6)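 Fluorescent DNA-binding dye, 600 HepG2 cells/well, 5 h preincubation then compound in DMSO; same plates read at 0–40 h, 37 C.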

[15] = qHTS RealTime-Glo MT Cell Viability Assay in HepG2 cells - 32 hour (AID 1224877); also: nearly all actives have a fitted effect of over 55% in size
Method in brief: as §1

[16] = A CellTox Green Cytotoxicity Assay to monitor cytotoxicity in HepG2 cells - 24 hour (AID 1224878); also: nearly all actives have a fitted effect of over 45% in size
Method in brief: as §6

[17] = A CellTox Green Cytotoxicity Assay to monitor cytotoxicity in HepG2 cells - 40 hour (AID 1224879); also: nearly all actives have a fitted effect of over 40% in size
Method in brief: as §6

[18] = qHTS RealTime-Glo MT Cell Viability Assay in HEK293 cells - 0 hour (AID 1224880)
Method in brief: as §5

[19] = qHTS assay to identify small molecule agonists of H2AX - cell viability counter screen (AID 1224847; calls by dose curve; also: top concentration of the series differs between compounds; nearly all actives have a fitted effect of over 30% in size)
Method in brief: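 Compounds tested at 15 concentrations were incubated 3 hr at 37C with wild-type CHO-K1 cells; cellular ATP-based luminescence (CellTiter-Glo) indicated viability.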

[20] = qHTS assay to identify small molecule agonists of the hypoxia (HIF-1) signaling pathway (AID 1224846; active = well fitted activation curve with a large enough effect in the signal ratio in the repeat runs, not every such curve was filed as active; the % refers to the signal ratio)
Method in brief: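 In ME-180 cells bearing an HRE-bla construct, 17 h treatment with DMSO-dissolved compounds at 37C was followed by CCF4-AM loading to quantify reporter induction.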
% is scaled to controls: 0 for no effect and ±100 for the full control effect.

O=C(CCN1CCN2CCCC2C1)N1c2ccccc2Sc2ccc(Cl)cc21 (stereo not drawn)
inactive: activity change, negative = cytotoxicity [1] 1.19% [at 15.8 µM] | activation (H2AX phosphorylation) [2] -2.77% [at 31.6 µM] | activity, negative = inhibition [3] -23.7% [at 19 µM] | activity change, positive = activation [4] -13.2% [at 19 µM] | activity change, negative = cytotoxicity [5] -4.92% [at 15.8 µM] | activity change, negative = cytotoxic [6] -23% [at 15.8 µM] | cytotoxicity [7] -5.19% [at 15.8 µM] | activity change, negative = cytotoxic [8] -2.23% [at 15.8 µM] | cytotoxicity increase [9] 2.75% [at 15.8 µM] | activity change, negative = cytotoxicity [10] -13.3% [at 15.8 µM] | viability change, negative = cytotoxic [11] -2.56% [at 15.8 µM] | max response [12] -21.5% | activity change [13] 0.914% [at 15.8 µM, active compounds read high] | cytotoxicity increase [14] 6.02% [at 15.8 µM] | activity change, negative = cytotoxic [15] -4.67% [at 15.8 µM] | cytotoxicity [16] 14.6% [at 15.8 µM] | cytotoxicity increase [17] 22.2% [at 15.8 µM] | activity change, negative = cytotoxicity [18] -6.17% [at 15.8 µM]

CC(C)(C)C1CCCCC1O (stereo not drawn)
inactive: Potency [1] | Potency [2] | Potency [19] | Potency [5] | Potency [6] | Potency [7] | Potency [9] | Potency [10] | max response [12] 0.612% | Potency [13] | Potency [15] | Potency [18]

CN1CCC[C@@H]1c1cccnc1
inactive: Potency [1] | Potency [2] | Potency [5] | Potency [6] | Potency [7] | Potency [8] | Potency [9] | Potency [11] | max response [12] 7.25% | Potency [13] | Potency [15] | Potency [18]

CCOc1nc2cccc(C(=O)O)c2n1Cc1ccc(-c2ccccc2-c2nn[nH]n2)cc1
inactive: Potency [1] | Potency [2] | Potency [19] | Potency [3] | activity change, positive = activation [4] 4.21% [at 42.5 µM] | Potency [5] | Potency [6] | Potency [7] | Potency [9] | Potency [10] | Potency [11] | max response [12] 9.75% | Potency [13] | Potency [14] | Potency [15] | Potency [16] | Potency [17] | Potency [18]

COC(=O)CSc1cc(N=c2sc(=O)n3n2CCCC3)c(F)cc1Cl
inactive: Potency [1] | Potency [2] | Potency [19] | Potency [5] | Potency [6] | Potency [7] | Potency [8] | Potency [9] | Potency [10] | Potency [11] | max response [12] 3.98% | Potency [15] | Potency [17] | Potency [18]

Cn1c(NCCN(CCO)CCCc2ccc([N+](=O)[O-])cc2)cc(=O)n(C)c1=O
inactive: Potency [1] | outcome [20] | Potency [3] | activity change, positive = activation [4] 4.48% [at 42.5 µM] | Potency [5] | Potency [6] | Potency [7] | Potency [8] | Potency [10] | Potency [11] | max response [12] -12.1% | Potency [13] | Potency [15] | Potency [16] | Potency [17] | Potency [18]

Cc1cc(C)c(S(=O)(=O)O)cc1N=Nc1cc(S(=O)(=O)O)c2ccccc2c1O
inactive: Potency [1] | outcome [20] | Potency [5] | Potency [7] | Potency [9] | Potency [11] | Potency [13] | Potency [16] | Potency [17] | Potency [18]

CCCCCCCCCO
inactive: Potency [1] | outcome [20] | Potency [3] | activity change, positive = activation [4] 5.42% | Potency [6] | Potency [7] | Potency [9] | Potency [11] | max response [12] 18.9% | Potency [13] | Potency [14] | Potency [16] | Potency [17]
